Inconclusive results are not listed. A number with no mark means an inactive call. Calls of active or inactive are those of the source. Calls come from the whole dose curve; as a rule, active = well fitted inhibition curve with a large enough effect; inconclusive = small, poorly fitted or top-dose-only effect; inactive = flat fitted curve, though single readings scatter.
biological target: Calcium and integrin-binding protein 1 (Homo sapiens) (UniProt Q99828); assay: Primary qHTS for Identification of Calcium Integrin Binding Protein 1 (CIB1) Competitor (AID 1508620); conditions: CIB1-GST / FITC-alphaIIb peptide fluorescence polarization; series mostly up to 114 µM; activity change, negative = inhibition: at the top concentration;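 note: GST tagged CIB1 binding a fluorescein labelled alphaIIb integrin peptide tracer; top concentration of the series differs between compounds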
Summary of the method: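 Fluorescence polarization competition: CIB1-GST (1 uM final) preincubated with compound 15 min at room temperature, then FITC-labeled alphaIIb peptide (100 nM final) added for another 15 min. Polarization read at Ex 480/Em 540.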
% is set by controls: 0 for no effect and ±100 for the full control effect.

Chain of Calcium and integrin-binding protein 1 (Homo sapiens) (Q99828 whole entry, looked up): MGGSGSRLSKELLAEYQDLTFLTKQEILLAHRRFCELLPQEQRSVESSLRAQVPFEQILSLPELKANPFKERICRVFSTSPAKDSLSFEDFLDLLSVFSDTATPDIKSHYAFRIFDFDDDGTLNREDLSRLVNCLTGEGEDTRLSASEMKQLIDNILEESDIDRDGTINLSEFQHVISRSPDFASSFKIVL

| Structure (SMILES) | activity change, negative = inhibition | Potency |
| --- | --- | --- |
| O=c1c2ccccc2nc2sc(NCc3ccc(Sc4ccccc4)cc3)nn12 | 4.21% | – |
| Cc1nnc(-c2cnn(C)c2)n1CCCn1ccnc1 | -2.87% | – |
| CSc1ccc(-c2cncc(NC(=O)c3cccs3)c2)cc1 | -6.29% | – |
| COc1ccc(C2=Nn3c(nnc3-c3ccccc3C)SC2)cc1OC | -3.78% | – |
| Fc1cc(Nc2nc(-c3ccncc3)nc3ccccc23)ccc1-c1cccc(OC(F)F)c1 | 2.76% | – |
| COc1cc(-c2ccc3ncnc(NCCc4cnc[nH]4)c3c2)cc(OC)c1OC | -3.32% | – |
| CCOC(=O)c1cccc(NC(=O)Nc2nnc(-c3ccncc3)s2)c1 | 4.82% | – |
| Cc1cc(NS(=O)(=O)c2cc3c(cc2F)NC(=O)CC3)ccc1Cl | – | inactive |
| COc1ccc(OC)c(-c2nnc3n2N=C(c2c(OC)cccc2OC)CS3)c1 | 6.05% | – |
| COc1ccc(C2=Nn3c(nnc3-c3cc(OC)ccc3OC)SC2)c(OC)c1 | 1.36% | – |
| COc1cccc(-c2ccc(=O)n(CC(=O)NCCc3ccccc3)n2)c1 | -2.24% | – |
| Cc1ccccc1C(=O)N1CCc2cc(-n3cc(NC(=O)Cc4ccccc4)cn3)ccc21 | 2.64% | – |
| O=C(c1ccc2c(c1)ncn2-c1ccccc1)N1CCCCC1 | 2.05% | – |
| CC(C)c1ccccc1-c1ncc(F)c(NC(C)(C)c2ccc(-c3cccnc3)cc2)n1 | -2.26% | – |
| CCN(CCc1cn(C)cn1)c1ncnc2ccc(-c3ccc4c(c3)OCO4)cc12 | 4.75% | – |
| C#CCOc1cc(C2=Nn3c(nnc3-c3cccc(OCC(C)=O)c3)SC2)ccc1OC | -2.43% | – |
| COc1cc(-c2ccc3ncnc(NCC4CCCO4)c3c2)cc(OC)c1OC (stereo not given) | 0.423% | – |
| Cc1cc(C)n2ncc(C(=O)Nc3ccc(C#N)cc3)c2n1 | 5.01% | – |
| C/C=C\C1=CCCC1Nc1ncnc2ccc(-c3c(C)noc3C)cc12 (stereo not given) | -2.11% | – |
| Cn1nnnc1Sc1ncnc2scc(-c3cccc(C(F)(F)F)c3)c12 | -3.32% | – |

| Structure (SMILES) | activity change, negative = inhibition | Potency |
| --- | --- | --- |
| Cc1ccc(CNc2ccc(N3CCOCC3)cc2)cc1 | -2.76% | – |
| NC(=O)C1CCN(c2nc(-c3ccc4ccccc4c3)cs2)CC1 | -3.42% | – |
| CCOC(=O)C1CCN(C(=O)C(C)(C)NC(=O)Nc2ccc(N(C)C)cc2)CC1 | -2.05% | – |
| CN(C)c1ccc2c(=O)n3nc(Nc4ccc5c(c4)CCC5)sc3nc2c1 | -4.24% | – |
| O=C(Cc1ccc(Cl)c(Cl)c1)Nc1ccc([S+](=O)([O-])Nc2ncn[nH]2)cc1 | -10.3% | – |
| O=C(O)c1ccc2c(c1)C(=O)N([C@H](Cc1ccc(O)c(O)c1)C(=O)O)C2=O | -3.04% | – |
| CC(C)c1nc2c(cnn2C)c(=O)n1N | 7.12% | – |
| CCOc1ccc(CCNC(=O)C2CCCCC2)cc1OCC | 1.1% | – |
| O=[S+]([O-])(NC[C@H]1CCC[C@H](CN[S+](=O)([O-])c2c(F)cccc2F)C1)c1ccc2c(c1)OCCO2 | 1.79% | – |
| CC1(C)CC2CC(C)(CN2S(=O)(=O)c2ccc(C(=O)Nc3cccc(S(=O)(=O)N4CCOCC4)c3)cc2)C1 (stereo not given) | 8.98% | – |
| COc1cccc(NCc2ccc(O)c3ncccc23)n1 | 11.3% | – |
| Cc1ccccc1S(=O)(=O)N1CCN(S(=O)(=O)c2ccc3c(c2)OCCO3)CC1 | -3.54% | – |
| Cc1cc2c(s1)c1cnn(Cc3ccccc3Br)c(=O)c1n2C | 7.06% | – |
| COc1ccc(C[C@@H](NS(=O)(=O)c2ccc(C(=O)O)cc2)C(=O)O)cc1 | -5.33% | – |
| N#CN1CCC(NS(=O)(=O)c2ccc(C(F)(F)F)cc2)C1 (stereo not given) | -2.58% | – |
| O=C(Cc1ccc(Cl)c(Cl)c1)Nc1ccc([S+](=O)([O-])Nc2cccc([N+](=O)[O-])c2)cc1 | -8.85% | – |
| Cc1nc(NCc2ccc(-c3cccnc3)cc2)c2ccccc2n1 | 4.01% | – |
| CC(C)(C)OC(=O)N1CCN(c2ccc(NCc3ccc(-c4ccc(C#N)cc4)o3)nc2)CC1 | 4.28% | – |
| NC(=O)c1c(NC(=O)c2ccncn2)sc2c1CCCC2 | – | inactive |
| C=CCc1cc(F)c(S(=O)(=O)N2CCN(S(=O)(=O)c3ccc4c(c3)OCCO4)CC2)cc1F | 3.05% | – |
